Compounds with a hit are over-represented: about 1.3% of the library has one in this group of screens.
PKA-R2B act: activators of human PKA-R2B complex | P22694+P31323 | PKA-R2B holoenzyme dissociation, Cy5-IP20 fluorescence polarization; R2B truncated from residue 108, S112A mutant; 0% DMSO only, 100% 113 µM cGMP | activation, % at 11.4 µM | 340,000 tested, 0.079% active | AID 504700;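 active = activation above a cutoff set at the mean over all compounds plus 3 SD, cut at about 18% in these data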;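 note: higher means more holoenzyme dissociation and a rise in polarization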
IDE cell inh: cellular human IDE inhibition; inhibition, % at 5.59 µM; P14735; 320,000 tested, 0.41% active; HEK cells, FAbetaB cleavage, fluorescence polarization;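 active = percent inhibition above the average of all tested compounds plus 3 SD, set per screening campaign, cut at about 16% in these data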;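 note: IDE supplied by intact live HEK cells; FP after avidin binding of uncleaved biotin substrate so inhibition keeps polarization high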
Rin1-Abl PPI inh: inhibitors of human Rin1-Abl protein interaction; TR-FRET Rin1/Abl binding, biochemical; inhibition, % at 7.35 µM; 360,000 tested, 0.4% active; in the data active = inhibition above about 5%, passing the limit was not always enough
E coli Lon inh: E. coli protease La inhibition | P0A9M0 | purified E. coli Lon protease, fluorescence polarization | inhibition, % at 7.94 µM | 360,000 tested, 0.42% active; in the data active = inhibition above about 13%, passing the limit was not always enough
PKA-R1A activ: activates the PKA-R1A holoenzyme complex; P00514+P68181; PKA-R1A dissociation, Cy5-IP20 fluorescence polarization; scaled: DMSO 0%, 113 µM cGMP 100%; activation, % at 11.4 µM; 340,000 tested, 0.083% active;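 active = percent activation above the mean of all tested compounds plus 3 SD, cut at about 19% in these data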;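 note: higher means more PKAc released from R1A so a rise in polarization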
IDE act: IDE (human) activation, cell-based | activation, % at 5.96 µM | 340,000 tested, 0.073% active | HEK cells, FAbeta-B cleavage, fluorescence polarization; 0% vehicle, 100% cell-free pure enzyme wells | P14735;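 active = activation above the mean of all tested compounds plus 3 SD, set per screening campaign, cut at about 17% in these data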
Each line names hits and unclear results; the compound was inactive in the other large screens.

O=c1c2c(-c3ccccc3)csc2nc2c3ccccc3c(NCCN3CCOCC3)nn12	IDE act 18 (no result: IDE cell inh)
CC1=CC(=C2N=C(c3ccccc3)OC2=O)C=C(C)O1	E coli Lon inh 39
COc1ccccc1-c1c(C(F)(F)F)oc2cc(OC(=O)c3ccc([N+](=O)[O-])cc3)ccc2c1=O	IDE cell inh 17
c1ccc2c(c1)[nH]c1c(N3CCC4(CC3)OCCO4)ncnc12	none
O=C(COC(=O)CCc1c[nH]c(=O)[nH]1)Nc1ccccc1	E coli Lon inh 24
Cc1ccc(-c2nnn(CC(=O)N(CC3CCCO3)C(C(=O)NC3CCCCC3)c3ccc(F)cc3)n2)o1 (stereo unspecified)	none
Fc1ccccc1-c1nnc2c3ccccc3nc(N3CCOCC3)n12	Rin1-Abl PPI inh 5.7
Nc1c(C(=O)NCC2CCCO2)sc2nc3c(c(-c4ccco4)c12)CC/C3=C\c1ccco1 (stereo unspecified)	Rin1-Abl PPI inh 5.6 (no result: IDE cell inh)
CN(C)CCCN(C(=O)CCSc1ccccc1)c1nc2cc3c(cc2s1)OCO3	IDE act 43
CC(=O)Nc1ccc(SCC(=O)c2cc(C)n(-c3ccccc3)c2C)cc1	none
COc1ccc(N=NC2=C(O)CC(C)(C)CC2=O)cc1	none
N#CC1=C(N)C(C#N)(C#N)C(c2cccnc2)C2CC(c3ccccc3)CC=C12 (stereo unspecified)	E coli Lon inh 18
COC(=O)C(C(=O)OC)c1ncccc1[N+](=O)[O-]	IDE act 18
O=C1CSC(=S)N1/N=C/c1ccc(O)c(O)c1O	Rin1-Abl PPI inh 30
Cn1c(SCCOc2cccc(Cl)c2)nnc1-c1ccncc1	none
O=C(Nc1ccn(C2CC(OC(=O)c3ccccc3)C(CO)O2)c(=O)n1)c1ccccc1 (stereo unspecified)	Rin1-Abl PPI inh 9.1
N#CC(C#N)=C1C=C2C=C(N3CCOCC3)CCC2CC1 (stereo unspecified)	IDE act 58 (no result: IDE cell inh)
O=C(C1CCCCN1S(=O)(=O)c1ccccc1[N+](=O)[O-])N1CCOCC1 (stereo unspecified)	none
O=C1C(NS(=O)(=O)c2ccccc2)=C(N2CCN(c3ccc(F)cc3)CC2)C(=O)c2ccccc21	none
Oc1cc2c(cc1O)[C@H]1c3ccc(O)c(O)c3OC[C@@]1(O)C2	Rin1-Abl PPI inh 31
CN1CCN(C(c2cccnc2)c2ccc3cccnc3c2O)CC1 (stereo unspecified)	none
O=C(CN1C(=O)COc2ccc(S(=O)(=O)N3CCCC3)cc21)NCc1ccccn1	IDE act 19
NCCNC(=O)Cc1cccc(NC(=O)Cc2ccc(Nc3ncnc4c3ncn4[C@@H]3O[C@H](CO)[C@@H](O)[C@H]3O)cc2)c1	Rin1-Abl PPI inh 17
COc1cc(C)c(C(=O)Oc2cc(C)c(C(=O)O)c(O)c2C)c(O)c1C	none
CCN1CCN(C2=CC3=CC(=C(C#N)C#N)CCC3CC2)CC1 (stereo unspecified)	IDE act 35 (no result: IDE cell inh)
COc1ccc(NC(=O)C2CCN(S(=O)(=O)c3ccc4c(c3)CC(C)N4C(C)=O)CC2)cc1OC (stereo unspecified)	IDE act 77
CCCSc1nc2c(c(=O)[nH]c(=O)n2C)n1Cc1ccccc1	none
NS(=O)(=O)c1ccc(NC(=O)/C=C/c2ccc(S(=O)(=O)NCc3ccco3)cc2)cc1	none
COCCSc1nc2c(c(=O)[nH]c(=O)n2C)n1Cc1cccc(C)c1	Rin1-Abl PPI inh 11
CCCCOc1ncnc2c1[nH]c1ccc(C)cc12	IDE cell inh 38 (no result: PKA-R2B act, PKA-R1A activ, IDE act)
Cc1ccc(CN2CC(=O)N3[C@H]4c5ccccc5OC[C@@H]4[C@H](c4ccccc4)[C@]3(C)C2=O)cc1	none
COc1ccc(CNc2nc3ccccc3n2CCN2CCOCC2)cc1	IDE act 18
Cc1ccc(S(=O)(=O)NCc2ccccc2)cc1C(=O)NCC(=O)Nc1c(C)cccc1C	none (no result: IDE cell inh, IDE act)
O=C(C1CC1)N(CCN(C(=O)C1CC1)c1ccccc1)c1ccccc1	none
O=C(NS(=O)(=O)Nc1ccccc1)C1=C(N2CCCC2)COC1=O	IDE act 34
Cc1c(O)c(=O)c2ccccc2n1C	none
CN(C)CCCN(C(=O)CCc1ccccc1)c1nc2ccc(Br)cc2s1	IDE act 29
CCN(CC)C(=O)C1CCN(S(=O)(=O)c2ccc(-n3cnnn3)cc2)CC1	none
